{
  "source": "ChEMBL document CHEMBL3988442",
  "about": "“University of Dundee, Small-Polar-MMV Screening Library” (2021)",
  "note": "Out of some 48,000 compounds screened, about 13,000 (27%) showed an effect of 50% or more. The list shows a part of the results.",
  "data": [
    {"system": "Wolbachia pipientis", "experiment": "Anti-Wolbachia Cell-Based Screen", "type": "functional", "parameters": "scale not given: in the data most compounds retested in dose-response had high values", "conditions": "5 µM", "units": {"Percent Effect": "%"}, "values": [
      {"smiles": "CSc1ccc(C(=O)N2CCCC(Nc3ccc(F)cc3)C2)cc1", "note": "(centres undefined)", "Percent Effect": -32.55},
      {"smiles": "COc1cccc(-c2cc(NCC(=O)O)nc3[nH]ccc23)n1", "Percent Effect": -3.915},
      {"smiles": "NC(=O)c1ccc(CN2CCCC(O)C2)cc1", "note": "(centres undefined)", "Percent Effect": 1.38},
      {"smiles": "CCN1CCO[C@@H]2CN(C(=O)c3ccc4[nH]ccc4c3)CC[C@@H]2C1.O=C(O)C(F)(F)F", "Percent Effect": -16},
      {"smiles": "Cc1ncsc1C(=O)NCC1SCCc2ccccc21", "note": "(centres undefined)", "Percent Effect": 15.22},
      {"smiles": "COc1ccc(OC)c(-n2cnnc2COC(C)C)c1", "Percent Effect": -1.207},
      {"smiles": "O=C1CCSCC(C(=O)N2CCOCC2)N1", "note": "(centres undefined)", "Percent Effect": -11.6},
      {"smiles": "CC(C)(C#N)c1ccc(NS(=O)(=O)CC2CCCCO2)cc1", "note": "(centres undefined)", "Percent Effect": -23.28},
      {"smiles": "Cc1ccc(CNC(CCO)C2CCCCC2)nc1", "note": "(centres undefined)", "Percent Effect": 14.22},
      {"smiles": "Cc1cnc(-c2nc(C3CCCN(Cc4cccs4)C3)no2)cn1", "note": "(centres undefined)", "Percent Effect": 85.43},
      {"smiles": "Cc1ccc(NC2COC3(CCN(CC(C)C)CC3)C2)nn1.O=C(O)C(F)(F)F", "note": "(centres undefined)", "Percent Effect": -1.394},
      {"smiles": "OCCN(Cc1nc(-c2ccc3c(c2)OCO3)no1)Cc1cccs1", "Percent Effect": 121.2},
      {"smiles": "CC(O)CN1CCN(C(=O)c2cccn2Cc2ccncc2)CC1", "note": "(centres undefined)", "Percent Effect": -5.756},
      {"smiles": "CCCNC(=O)CCC(=O)Nc1cc2sc(C)nc2cc1OC", "Percent Effect": 9.826},
      {"smiles": "Cc1nc(CN2CCCN(C(=O)CCc3ccco3)CC2)cs1", "Percent Effect": 136.5},
      {"smiles": "CCCNC(=O)N1CCc2ccc(S(=O)(=O)N3CCOCC3)cc2C1", "Percent Effect": -14.34},
      {"smiles": "Cn1cc(CN(CC2(O)CCNC2)C2CCCCC2)cn1", "note": "(centres undefined)", "Percent Effect": 118.9},
      {"smiles": "N#Cc1ccc(OCC(=O)N2CCCC(n3cccn3)C2)cc1", "note": "(centres undefined)", "Percent Effect": -1.98},
      {"smiles": "CC(C)NC(=O)NCCCOC1CCOCC1", "Percent Effect": -1.893},
      {"smiles": "Cc1nc2ccccn2c1CN1C[C@@H](CN2CCOCC2)[C@@H](CO)C1", "Percent Effect": -3.894},
      {"smiles": "Cc1cc(CN(C)C(=O)NCc2ccccn2)no1", "Percent Effect": 9.808},
      {"smiles": "Cc1nc(C2CCCN(C(=O)c3ccc(OCC4CC4)cc3)C2)no1", "note": "(centres undefined)", "Percent Effect": -3.23},
      {"smiles": "CCS(=O)(=O)N1CCc2onc(CNc3ncccn3)c2C1", "Percent Effect": 3.304},
      {"smiles": "CCN1CC(C(=O)N2CCc3cc(C(N)=O)n(C)c3C2)CCC1=O", "note": "(centres undefined)", "Percent Effect": -10.45},
      {"smiles": "CCn1nc2c(cc1=O)CN(CCOc1cccc(C#N)c1)CC2", "Percent Effect": -9.961},
      {"smiles": "CCCNC(=O)c1cc(OC)c(OC)cc1N(C)S(C)(=O)=O", "Percent Effect": -23.04},
      {"smiles": "CCCN(C)c1ncc2c(n1)N(C)CCN(CC1CC1)C2=O", "Percent Effect": 98.31},
      {"smiles": "NC(=O)CC1CCN(C(=O)c2cccn2Cc2cccs2)CC1", "Percent Effect": 101.5},
      {"smiles": "Clc1ccc(C2NCCc3cc4c(cc32)OCCO4)cc1", "note": "(centres undefined)", "Percent Effect": 60.9},
      {"smiles": "CCc1nc2c(NCC3COc4ccccc4C3)ncnc2o1", "note": "(centres undefined)", "Percent Effect": -41.62},
      {"smiles": "CCn1ncc(C(=O)N2CCN(CC3CCCO3)CC2)c1C", "note": "(centres undefined)", "Percent Effect": -12.64},
      {"smiles": "O=S(=O)(CC1CCCCC1)NCc1ccnc(O)c1", "Percent Effect": -10.25},
      {"smiles": "COCC(=O)N1CCCC2(CCN(Cc3cccc(C)n3)C2=O)C1.O=C(O)C(F)(F)F", "note": "(centres undefined)", "Percent Effect": -15.33},
      {"smiles": "OCCNc1cc(-c2ccncc2)ncn1", "Percent Effect": 123.3},
      {"smiles": "CCc1cc(C(=O)N2CCCC2c2nc(C)c(CC)c(O)n2)on1", "note": "(centres undefined)", "Percent Effect": 110.9},
      {"smiles": "O=C1CCCN1Cc1ncn2c1CN(C(=O)c1cccc(F)c1)CCC2", "Percent Effect": 7.876},
      {"smiles": "CN(CCC#N)C(=O)CN1CCCN(Cc2noc(C3CC3)n2)CC1", "Percent Effect": -26.77},
      {"smiles": "COc1ccc2c(c1)C1(CCN(Cc3nccs3)CC1)N(C)CC2.O=C(O)C(F)(F)F.O=C(O)C(F)(F)F", "Percent Effect": 6.008},
      {"smiles": "Cc1nnc(-c2cccc(C#N)c2)n1C1CCCN(C(C)C)C1=O", "note": "(centres undefined)", "Percent Effect": 109.2},
      {"smiles": "Cn1cc(N2C(=O)CC[C@@H]3[C@H]2CCN3CCc2ccccc2)cn1.O=C(O)C(F)(F)F.O=C(O)C(F)(F)F", "Percent Effect": 83.57},
      {"smiles": "Cc1noc(CN(Cc2cccs2)C2CCS(=O)(=O)C2)n1", "note": "(centres undefined)", "Percent Effect": 99.33},
      {"smiles": "CC1CCN(C(=O)c2cn(-c3cc(N4CCSCC4)ncn3)cn2)CC1", "Percent Effect": 12.42},
      {"smiles": "Cc1ccc2c(c1)SCC(=O)N2Cc1noc(C2CC2)n1", "Percent Effect": 92.98},
      {"smiles": "CC(=O)N1N=C(c2ccccc2)OC1C(=O)NCCN(C(C)C)C(C)C", "note": "(centres undefined)", "Percent Effect": 125.8},
      {"smiles": "Cc1ccc(CNC(=O)NCC(=O)N2CCCC2)c(N2CCCC2)c1", "Percent Effect": -13.16},
      {"smiles": "COCC(O)CNC(=O)c1coc(COc2cccc(F)c2)n1", "note": "(centres undefined)", "Percent Effect": 3.844},
      {"smiles": "c1ccc(C(CNc2ncccn2)N2CCOCC2)nc1", "note": "(centres undefined)", "Percent Effect": -6.458},
      {"smiles": "O=S1(=O)C[C@@H]2[C@H](C1)N(S(=O)(=O)N1CCCC1)CCN2Cc1ccccc1", "Percent Effect": -24.95},
      {"smiles": "CCn1cc(CN2CCCC2c2nc(C(C)C)no2)cc1C#N", "note": "(centres undefined)", "Percent Effect": -5.015},
      {"smiles": "Cc1c(F)cc(C(=O)O)cc1S(=O)(=O)Nc1cccc(C(F)F)c1", "Percent Effect": -21.42},
      {"smiles": "O=C(NC1CCOC1)c1cccc(S(=O)(=O)NCCCc2ncc[nH]2)c1", "note": "(centres undefined)", "Percent Effect": -8.272},
      {"smiles": "Cc1nn(C)c2nc(N(CCN(C)C)C3CCCC3)sc12", "Percent Effect": -1.05},
      {"smiles": "Cc1cc(CN(C)CCC(O)c2ccccc2)nn1C", "note": "(centres undefined)", "Percent Effect": -3.114},
      {"smiles": "O=C(O)C(=O)O.c1cnc(-c2noc(C3CN(Cc4ccsc4)C3)n2)cn1", "Percent Effect": 20.73},
      {"smiles": "COCC(=O)N1CCN(c2cc(C)nc(C3CCCN3C(C)=O)c2)CC1", "note": "(centres undefined)", "Percent Effect": 105.4},
      {"smiles": "COCC1c2nnn(C)c2CCN1C(=O)c1ccc(OC)c(F)c1", "note": "(centres undefined)", "Percent Effect": 111.1},
      {"smiles": "COc1c(CNCc2cccc(C(=O)N(C)C)c2)c(C)nn1C", "Percent Effect": 120.7},
      {"smiles": "CCOC1COC2(CCN(S(=O)(=O)c3cccc(F)c3)CC2)C1", "note": "(centres undefined)", "Percent Effect": -12.88},
      {"smiles": "CCOc1ccc(NC(=O)CN2CCN(c3nccn3C)CC2)cc1", "Percent Effect": 10.39},
      {"smiles": "CN(C)CCO[C@@H]1CC[C@H]2[C@H]1OCCN2C(=O)c1ccnnc1.O=C(O)C(F)(F)F", "Percent Effect": 98},
      {"smiles": "Cc1noc(-c2ccnc(N3CCN(C4CCOCC4)CC3)c2)n1", "Percent Effect": 8.096},
      {"smiles": "COCC(=O)N1CCC2(CCCN(Cc3cnn(C)c3)C2)C1", "note": "(centres undefined)", "Percent Effect": 0.82},
      {"smiles": "Cc1n[nH]c(C)c1CN(C)C(C(=O)O)c1c(F)cccc1OC(C)C", "note": "(centres undefined)", "Percent Effect": -15.01},
      {"smiles": "CN(Cc1ccco1)C[C@H]1OC[C@@H]2CCN(Cc3nccs3)C[C@@H]21", "Percent Effect": -15.41}
    ]}
  ]
}
